Only a selection was taken, and hits are over-represented in it overall.
GIRK2 activator: GIRK2 channel activators by thallium flux. P48051. HEK293 GIRK2/NPY4 cells, thallium flux fluorescence. activation (% efficacy), % for hits at 37.5 µM. 34,000 tested, under 10 active;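 active = primary screen hit, no activity in plain HEK293 cells, and in GIRK2-only cells above 5% efficacy rising with concentration; inactive = the rest, including fluorescent compounds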;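 note: efficacy is normalized control-subtracted fluorescence 15 s after thallium addition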
AMPAR-TARP mod: modulates AMPAR-stargazin complexes; O88602+P19491; calls only at 30 µM; AID 1259245; HEK293 GluA2+stargazin, membrane potential dye (FDSS), glutamate EC50; hits were called plate by plate, in both directions; actives 3.5% (n = 40,000);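 active = any of four per-well response measures lying three or more SD from its plate-wide compound average, in either direction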
An asterisk follows results filed as active; i = inactive; . = no result shown; + = active, no number.

SMILES	GIRK2 activator	AMPAR-TARP mod
Cc1ccc(NC(=O)NCC2CCN(C(=O)Oc3ccccc3)CC2)cc1C	i	+
FC(F)(F)c1cccc2sc(N3CCNCC3)nc12	i	i
CCS(=O)(=O)c1ccc(CC(=O)Nc2ccc(Cl)cc2C(=O)c2ccccc2)cc1	.	i
CS(=O)(=O)c1ccc(CC(=O)Nc2ccc(Cl)cc2C(=O)c2ccccc2Cl)cc1	.	+
O=C(NCC1CCN(C(=O)Oc2ccccc2)CC1)NC(c1ccccc1)c1ccccc1	i	i
CCCNC(=O)c1c(N)n(CCC(C)C)c2nc3ccccc3nc12	i	i
